Holding throughout (details): primary human HUVEC with PBMC; actives raise or lower the signal
Read-out in test [1]: Macrophage colony-stimulating factor (MCSF), CSF1 (gene 1435)
The test can be described thus: BSK_LPS_MCSF: BioMAP Diversity Plus: LPS Assay for Macrophage colony-stimulating factor (MCSF) Biomarker Activity (AID 2283083). The procedure, abridged:
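Compound is added to a human vascular primary co-culture of umbilical vein endothelium and blood mononuclear cells. After 24 h, M-CSF is quantified by ELISA. Signal changes are fitted in both directions against DMSO.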

Read-out in test [2]: Tissue Factor, F3 (gene 2152)
Put plainly: BSK_LPS_TissueFactor: BioMAP Diversity Plus: LPS Assay for Tissue Factor Biomarker Activity (AID 2283084). The procedure, abridged:
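In this co-culture system of umbilical vein endothelium with PBMC, stimulated with LPS, cell-surface CD142 is detected by ELISA at 24 h. Endpoint values derive from bidirectional fitting, DMSO serving as baseline.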

Read-out in test [3]: Tumor necrosis factor (Homo sapiens) (UniProt P01375)
The test can be described thus: BSK_LPS_TNFa: BioMAP Diversity Plus: LPS Assay for Tumour Necrosis Factor alpha (TNFa) Biomarker Activity (AID 2283085). The essentials: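 Cells (umbilical vein endothelium plus peripheral blood mononuclear cells) were dosed with chemical, incubated 24 h, then TNFa was quantified by ELISA; values derive from bidirectional fitting with DMSO as baseline.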

Read-out in test [4]: Vascular cell adhesion molecule 1 (VCAM1), VCAM1 (gene 7412)
The test can be described thus: BSK_LPS_VCAM1: BioMAP Diversity Plus: LPS Assay for Vascular cell adhesion molecule 1 (VCAM1) Biomarker Activity (AID 2283086). The essentials: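 Cells are dosed in an LPS-stimulated endothelial/mononuclear co-culture and, after 24 h, VCAM-1 is quantified by ELISA. Activity in either direction is fitted relative to the DMSO negative control.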

Read-out in a further test: CD38, CD38 (gene 952)
The test can be described thus: BSK_SAg_CD38: BioMAP Diversity Plus: SAg Assay for CD38 Biomarker Activity (AID 2283087). The essentials: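 CD38 quantified by ELISA (fluorescence) in a superantigen-activated endothelial cell–PBMC co-culture at 24 h post-dose. Activity fitted in both directions relative to DMSO; parallel SRB and Alamar Blue cytotoxicity read-outs.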

Read-out in the next test: CD40, CD40 (gene 958)
The test can be described thus: BSK_SAg_CD40: BioMAP Diversity Plus: SAg Assay for CD40 Biomarker Activity (AID 2283088). The essentials: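 Fluorescence ELISA read-out of CD40 from umbilical vein endothelium plus peripheral blood mononuclear cells, sampled 24 h after dosing. Values come from bidirectional curve fitting with DMSO as baseline.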

Read-out in the next test: CD69, CD69 (gene 969)
Put plainly: BSK_SAg_CD69: BioMAP Diversity Plus: SAg Assay for CD69 Biomarker Activity (AID 2283089). The essentials: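 Primary human vascular co-culture (umbilical vein endothelium with peripheral blood mononuclear cells) exposed to test chemical for 24 h. CD69 levels quantified by fluorescence ELISA; DMSO served as negative control for bidirectional fitting.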

Read-out in test [5]: Monocyte Chemoattractant Protein-1 (MCP1), CCL2 (gene 6347)
The test can be described thus: BSK_SAg_MCP1: BioMAP Diversity Plus: SAg Assay for Monocyte Chemoattractant Protein-1 (MCP1) Biomarker Activity (AID 2283090). The essentials:
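Values derive from bidirectional fitting of ELISA-measured MCP1 against DMSO controls. Readings were taken 24 h after dosing human vascular endothelial cells co-cultured with peripheral blood mononuclear cells under superantigen stimulation.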

Read-out in test [6]: E-selectin (Homo sapiens) (UniProt P16581)
The test can be described thus: BSK_SAg_Eselectin: BioMAP Diversity Plus: SAg Assay for Eselectin Biomarker Activity (AID 2283091). The essentials: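 Primary human endothelial cells and peripheral blood mononuclear cells were co-cultured and exposed to chemical for 24 hours. E-selectin levels were then quantified by ELISA, with bidirectional curve fitting normalised to DMSO controls.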

Read-out in test [7]: Monokine induced gamma interferon (MIG), CXCL9 (gene 4283)
The test can be described thus: BSK_SAg_MIG: BioMAP Diversity Plus: SAg Assay for Monokine induced gamma interferon (MIG) Biomarker Activity (AID 2283092). The essentials: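 Endothelial cells and PBMC were co-cultured, exposed to test chemicals, and sampled 24 h later. MIG was measured by ELISA, and responses were fitted in both directions relative to DMSO.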

A structure can be active in one record and inactive in another. Calls of active or inactive are those of the source. The calls were made as follows: active = hit-call score of the fitted dose curve at least 0.9, where 1 is the maximum; inactive = score below 0.9.

Tumor necrosis factor (Homo sapiens), sequence (P01375 whole entry, looked up): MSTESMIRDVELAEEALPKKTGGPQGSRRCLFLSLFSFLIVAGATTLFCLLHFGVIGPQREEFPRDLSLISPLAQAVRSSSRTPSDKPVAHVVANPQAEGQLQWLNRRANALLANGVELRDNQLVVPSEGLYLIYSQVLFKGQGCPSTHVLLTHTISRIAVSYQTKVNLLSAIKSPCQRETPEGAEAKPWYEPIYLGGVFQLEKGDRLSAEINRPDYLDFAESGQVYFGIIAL
E-selectin (Homo sapiens), sequence (P16581 whole entry, looked up): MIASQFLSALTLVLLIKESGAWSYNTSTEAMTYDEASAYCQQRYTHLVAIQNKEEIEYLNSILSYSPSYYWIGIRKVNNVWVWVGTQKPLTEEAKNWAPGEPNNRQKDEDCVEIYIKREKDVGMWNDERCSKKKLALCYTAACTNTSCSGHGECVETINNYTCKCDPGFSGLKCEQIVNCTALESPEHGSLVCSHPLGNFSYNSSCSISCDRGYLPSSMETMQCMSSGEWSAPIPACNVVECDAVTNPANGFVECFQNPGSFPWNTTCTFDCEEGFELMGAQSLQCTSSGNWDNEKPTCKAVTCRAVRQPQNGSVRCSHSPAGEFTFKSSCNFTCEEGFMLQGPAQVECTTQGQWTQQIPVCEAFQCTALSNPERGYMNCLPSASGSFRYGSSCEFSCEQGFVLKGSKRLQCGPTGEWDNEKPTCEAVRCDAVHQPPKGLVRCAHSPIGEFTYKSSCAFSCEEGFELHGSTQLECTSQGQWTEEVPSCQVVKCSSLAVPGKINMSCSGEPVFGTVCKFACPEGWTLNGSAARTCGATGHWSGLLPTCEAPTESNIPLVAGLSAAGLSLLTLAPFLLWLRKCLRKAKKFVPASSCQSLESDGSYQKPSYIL

For the compound `CC(C=O)Cc1ccc(C(C)(C)C)cc1` (configuration not stated), the outcome in test [1] is “inactive”; in test [2], “inactive”; in test [3], “inactive”; in test [4], “inactive”; with CD38, CD38 (gene 952), “inactive”; in the test with CD40, CD40 (gene 958), “inactive”. The outcome in the test with CD69, CD69 (gene 969) was “inactive”; in test [5], “inactive”; in [6], “inactive”; in [7], “inactive”.

Take `CN(C)C(=O)Nc1ccc(Oc2ccc(Cl)cc2)cc1`: the outcome in test [1] was “inactive”; in [2], “inactive”; in [3], “inactive”; in [4], “inactive”; with CD38, CD38 (gene 952) it was “inactive”; with CD40, CD40 (gene 958), “inactive”. For the same compound, the outcome with CD69, CD69 (gene 969) was “inactive”; in test [5], “inactive”; in test [6] it was “inactive”; in test [7] it was “inactive”.

`C=C(C)C(=O)OCCOCCOCCOCCOC(=O)C(=C)C`: the outcome in [1] was “inactive”; in test [2] it was “inactive”; in test [3] it was “inactive”; in [4] it was “inactive”; with CD38, CD38 (gene 952) it was “inactive”; with CD40, CD40 (gene 958) it was “inactive”. In addition, the outcome with CD69, CD69 (gene 969) is “inactive”; in test [5], “inactive”; in test [6] it was “inactive”; in test [7], “inactive”.

Regarding `CCOC(=O)C(C#N)=C(c1ccccc1)c1ccccc1`, the outcome in test [1] was “inactive”; in test [2] it was “inactive”; in [3], “inactive”; in test [4], “inactive”; with CD38, CD38 (gene 952) it was “inactive”; with CD40, CD40 (gene 958) it was “inactive”. The outcome is “inactive” with CD69, CD69 (gene 969); “inactive” in test [5]; “inactive” in test [6]; “inactive” in test [7]. For the same compound, the AC50 – broadly, the midpoint of the concentration-response curve, whichever way the signal moves – is 20 µM (active) in test [5] and 29.8 µM (active) in test [6].

Turning to `CN(C)C(=S)SC(=S)N(C)C`, the outcome was “inactive” in [1]; “inactive” in test [2]; “inactive” in test [3]; “inactive” with CD40, CD40 (gene 958); “inactive” in the test with CD69, CD69 (gene 969); “inactive” in test [5]. Besides, the outcome in test [6] and in test [7] was inactive. For the same compound, the AC50 was 19.9 µM (active) in [4] and 26.7 µM (active) with CD38, CD38 (gene 952).

On to `CN(c1nccc(=O)[nH]1)C1CCN(c2nc3ccccc3n2Cc2ccc(F)cc2)CC1`, for which the outcome is “inactive” in test [1]; “inactive” in test [2]; “inactive” in test [3]; “inactive” in test [4]; “inactive” in the test with CD38, CD38 (gene 952); “inactive” with CD40, CD40 (gene 958). The outcome with CD69, CD69 (gene 969) was “inactive”; in [5] it was “inactive”; in test [6], “inactive”; in test [7] it was “inactive”.

Take `CCN(CC)C(=O)N(CC)CC`: the outcome in test [1] was “inactive”; in [2], “inactive”; in test [3] it was “inactive”; in [4], “inactive”; with CD38, CD38 (gene 952) it was “inactive”; with CD40, CD40 (gene 958) it was “inactive”. Besides, the outcome is “inactive” with CD69, CD69 (gene 969); “inactive” in test [5]; “inactive” in [6]; “inactive” in test [7].

For `CS(=O)(=O)c1ccc(C2=C(c3ccccc3)C(=O)OC2)cc1`, the outcome in test [1] was “inactive”; in [2] it was “inactive”; in [3], “inactive”; in test [4] it was “inactive”; in the test with CD38, CD38 (gene 952), “inactive”; in the test with CD40, CD40 (gene 958), “inactive”. In addition, the outcome is “inactive” in the test with CD69, CD69 (gene 969); “inactive” in [5]; “inactive” in test [6]; “inactive” in test [7].

Turning to `CC=Cc1ccc(OCC)c(O)c1`, the outcome is “inactive” in [1]; “inactive” in test [2]; “inactive” in test [3]; “inactive” in test [4]; “inactive” with CD38, CD38 (gene 952); “inactive” in the test with CD40, CD40 (gene 958). Besides, the outcome is “inactive” in the test with CD69, CD69 (gene 969); “inactive” in test [5]; “inactive” in [6]; “inactive” in test [7].

The values are drawn from PubChem BioAssay (EPA / NIEHS).
